Experimental data as given in the supplement of paper PMC10849652.
Targets with a hit are over-represented here; the source holds about 7,900 in all. About 0.6% of all pairs of compound and target were hits. Values without a mark were called inactive.

Assays:
Experiment in all cases: log2 fold change, soluble protein after heating vs DMSO (PISA); higher = thermal stabilisation; K562 cells, 10 uM, 30 min; active = over 0.2 and 3.5 SD of the protein, either way, in both replicates (recomputed)
bafetinib = compound: Cc1ccc(NC(=O)c2ccc(CN3CC[C@H](N(C)C)C3)c(C(F)(F)F)c2)cc1Nc1nccc(-c2cncnc2)n1 [bafetinib]
Method in brief: (§1)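 For each measurement, 10 μM compound was applied for 30 min to K562 cells at 2×10^6 cells/mL. Aliquots were heated for 3 min across 48°C-58°C, pooled, and extracted in PBS with 0.5% NP-40 at 4°C; the supernatant after 21,000xg for 90 min was soluble protein. This was quantified by TMTpro 16plex LC-MS/MS with channel sums equalised, and thermal stability was reported relative to control samples from duplicates, on a log2 fold-change scale.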

[1] = compound: Cc1cccc(CC(=O)N2CCc3c2ccc(-c2cn(C)c4ncnc(N)c24)c3F)n1
Method in brief: as §1

nilotinib = compound: Cc1cn(-c2cc(NC(=O)c3ccc(C)c(Nc4nccc(-c5cccnc5)n4)c3)cc(C(F)(F)F)c2)cn1 [nilotinib]
Method in brief: as §1

[2] = compound: Cc1nc(Nc2n[nH]c3c2CN(C(=O)N[C@H](CN(C)C)c2ccccc2)C3(C)C)c2sccc2n1
Method in brief: as §1

dasatinib = compound: Cc1nc(Nc2ncc(C(=O)Nc3c(C)cccc3Cl)s2)cc(N2CCN(CCO)CC2)n1 [dasatinib]
Method in brief: as §1

[3] = compound: Cc1ncc(-c2ccnc(Nc3ccc(S(C)(=O)=O)cc3)n2)n1C(C)C
Method in brief: as §1

[4] = compound: Cn1cc(-c2ccc3c(c2)CCN3C(=O)Cc2cccc(C(F)(F)F)c2)c2c(N)ncnc21
Method in brief: as §1

[5] = compound: Cn1cc(-c2ccc3nnc(C(F)(F)c4ccc5ncccc5c4)n3n2)cn1
Method in brief: as §1

tipifarnib = compound: Cn1cncc1[C@@](N)(c1ccc(Cl)cc1)c1ccc2c(c1)c(-c1cccc(Cl)c1)cc(=O)n2C [tipifarnib]
Method in brief: as §1

mubritinib = compound: FC(F)(F)c1ccc(/C=C/c2nc(COc3ccc(CCCCn4ccnn4)cc3)co2)cc1 [mubritinib]
Method in brief: as §1

[6] = compound: NC(=O)Nc1cc(-c2cccc(F)c2)sc1C(=O)N[C@H]1CCCNC1
Method in brief: as §1

[7] = compound: NC(=O)c1cnc(N[C@@H]2CCCC[C@@H]2N)nc1Nc1cccc(-n2nccn2)c1
Method in brief: as §1

[8] = compound: NC1(c2ccc(-c3nc4ccn5c(=O)[nH]nc5c4cc3-c3ccccc3)cc2)CCC1
Method in brief: as §1

[9] = compound: NCC(=O)Nc1ccc(-n2nc(C(F)(F)F)cc2-c2ccc3c(ccc4ccccc43)c2)cc1
Method in brief: as §1

entinostat = compound: Nc1ccccc1NC(=O)c1ccc(CNC(=O)OCc2cccnc2)cc1 [entinostat]
Method in brief: as §1

vorinostat = compound: O=C(CCCCCCC(=O)Nc1ccccc1)NO [vorinostat]
Method in brief: as §1

citarinostat = compound: O=C(CCCCCCNC(=O)c1cnc(N(c2ccccc2)c2ccccc2Cl)nc1)NO [citarinostat]
Method in brief: as §1

silmitasertib = compound: O=C(O)c1ccc2c(c1)nc(Nc1cccc(Cl)c1)c1ccncc12 [silmitasertib]
Method in brief: as §1

[10] = compound: O=C1NC(=O)C(c2cnc3ccccn23)=C1c1cn2c3c(cc(F)cc13)CN(C(=O)N1CCCCC1)CC2
Method in brief: as §1

[11] = compound: c1cc(OCCN2CCCCC2)cc(-c2n[nH]c3ccc(-c4nnc[nH]4)cc23)c1
Method in brief: as §1

UniProt Q969V5, sequence (Q969V5 whole entry, looked up): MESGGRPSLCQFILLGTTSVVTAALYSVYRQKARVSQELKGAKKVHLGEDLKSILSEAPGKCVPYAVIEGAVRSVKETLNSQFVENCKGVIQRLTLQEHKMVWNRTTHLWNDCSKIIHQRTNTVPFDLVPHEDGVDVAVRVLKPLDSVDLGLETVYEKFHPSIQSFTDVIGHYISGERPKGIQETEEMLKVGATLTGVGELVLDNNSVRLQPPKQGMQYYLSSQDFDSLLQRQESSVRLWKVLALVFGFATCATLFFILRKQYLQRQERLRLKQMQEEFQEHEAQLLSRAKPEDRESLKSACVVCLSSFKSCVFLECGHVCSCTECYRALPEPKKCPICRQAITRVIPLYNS
UniProt Q8NCE2, sequence (Q8NCE2 whole entry, looked up): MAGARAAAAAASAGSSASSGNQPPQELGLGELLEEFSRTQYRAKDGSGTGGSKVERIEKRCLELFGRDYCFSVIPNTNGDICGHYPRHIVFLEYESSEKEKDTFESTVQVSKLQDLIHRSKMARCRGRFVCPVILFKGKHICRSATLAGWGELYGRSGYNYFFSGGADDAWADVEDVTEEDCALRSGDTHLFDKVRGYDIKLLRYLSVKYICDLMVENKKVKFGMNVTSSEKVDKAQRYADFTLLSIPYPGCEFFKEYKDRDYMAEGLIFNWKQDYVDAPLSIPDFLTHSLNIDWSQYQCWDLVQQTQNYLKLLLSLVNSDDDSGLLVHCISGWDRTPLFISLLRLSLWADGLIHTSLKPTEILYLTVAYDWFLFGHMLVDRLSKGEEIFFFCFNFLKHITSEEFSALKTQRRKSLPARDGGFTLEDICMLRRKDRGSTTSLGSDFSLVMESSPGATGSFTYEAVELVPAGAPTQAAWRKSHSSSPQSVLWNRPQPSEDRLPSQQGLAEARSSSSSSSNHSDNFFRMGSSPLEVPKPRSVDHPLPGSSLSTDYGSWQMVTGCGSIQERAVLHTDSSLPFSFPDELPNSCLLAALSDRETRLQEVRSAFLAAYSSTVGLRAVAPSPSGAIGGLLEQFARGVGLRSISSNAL
UniProt Q9HCE1, sequence (Q9HCE1 whole entry, looked up): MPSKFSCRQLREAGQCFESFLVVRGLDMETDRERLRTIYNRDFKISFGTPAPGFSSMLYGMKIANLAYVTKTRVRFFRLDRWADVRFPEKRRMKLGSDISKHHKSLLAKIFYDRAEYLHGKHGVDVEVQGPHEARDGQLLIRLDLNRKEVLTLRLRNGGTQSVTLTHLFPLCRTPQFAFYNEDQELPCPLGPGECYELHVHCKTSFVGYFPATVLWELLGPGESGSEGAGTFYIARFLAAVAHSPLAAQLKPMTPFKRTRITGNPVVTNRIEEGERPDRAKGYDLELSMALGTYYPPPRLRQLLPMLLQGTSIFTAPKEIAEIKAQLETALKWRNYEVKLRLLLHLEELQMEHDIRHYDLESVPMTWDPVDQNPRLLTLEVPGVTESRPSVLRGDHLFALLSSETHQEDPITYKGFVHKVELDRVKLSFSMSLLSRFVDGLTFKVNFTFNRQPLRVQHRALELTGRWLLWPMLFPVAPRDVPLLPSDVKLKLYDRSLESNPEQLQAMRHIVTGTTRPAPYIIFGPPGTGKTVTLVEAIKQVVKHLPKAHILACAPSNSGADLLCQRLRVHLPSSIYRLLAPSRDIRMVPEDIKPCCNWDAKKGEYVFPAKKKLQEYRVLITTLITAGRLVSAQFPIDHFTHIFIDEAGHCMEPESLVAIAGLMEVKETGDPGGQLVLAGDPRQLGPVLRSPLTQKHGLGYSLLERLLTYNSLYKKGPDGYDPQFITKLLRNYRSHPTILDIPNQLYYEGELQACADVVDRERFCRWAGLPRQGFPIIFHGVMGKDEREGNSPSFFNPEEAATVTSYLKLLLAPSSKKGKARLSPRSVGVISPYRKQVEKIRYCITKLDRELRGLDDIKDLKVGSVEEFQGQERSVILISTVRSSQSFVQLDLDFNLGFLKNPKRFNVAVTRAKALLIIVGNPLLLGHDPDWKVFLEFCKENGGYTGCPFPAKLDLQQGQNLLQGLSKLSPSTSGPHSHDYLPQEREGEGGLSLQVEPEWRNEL
UniProt Q9BPX3, sequence (Q9BPX3 whole entry, looked up): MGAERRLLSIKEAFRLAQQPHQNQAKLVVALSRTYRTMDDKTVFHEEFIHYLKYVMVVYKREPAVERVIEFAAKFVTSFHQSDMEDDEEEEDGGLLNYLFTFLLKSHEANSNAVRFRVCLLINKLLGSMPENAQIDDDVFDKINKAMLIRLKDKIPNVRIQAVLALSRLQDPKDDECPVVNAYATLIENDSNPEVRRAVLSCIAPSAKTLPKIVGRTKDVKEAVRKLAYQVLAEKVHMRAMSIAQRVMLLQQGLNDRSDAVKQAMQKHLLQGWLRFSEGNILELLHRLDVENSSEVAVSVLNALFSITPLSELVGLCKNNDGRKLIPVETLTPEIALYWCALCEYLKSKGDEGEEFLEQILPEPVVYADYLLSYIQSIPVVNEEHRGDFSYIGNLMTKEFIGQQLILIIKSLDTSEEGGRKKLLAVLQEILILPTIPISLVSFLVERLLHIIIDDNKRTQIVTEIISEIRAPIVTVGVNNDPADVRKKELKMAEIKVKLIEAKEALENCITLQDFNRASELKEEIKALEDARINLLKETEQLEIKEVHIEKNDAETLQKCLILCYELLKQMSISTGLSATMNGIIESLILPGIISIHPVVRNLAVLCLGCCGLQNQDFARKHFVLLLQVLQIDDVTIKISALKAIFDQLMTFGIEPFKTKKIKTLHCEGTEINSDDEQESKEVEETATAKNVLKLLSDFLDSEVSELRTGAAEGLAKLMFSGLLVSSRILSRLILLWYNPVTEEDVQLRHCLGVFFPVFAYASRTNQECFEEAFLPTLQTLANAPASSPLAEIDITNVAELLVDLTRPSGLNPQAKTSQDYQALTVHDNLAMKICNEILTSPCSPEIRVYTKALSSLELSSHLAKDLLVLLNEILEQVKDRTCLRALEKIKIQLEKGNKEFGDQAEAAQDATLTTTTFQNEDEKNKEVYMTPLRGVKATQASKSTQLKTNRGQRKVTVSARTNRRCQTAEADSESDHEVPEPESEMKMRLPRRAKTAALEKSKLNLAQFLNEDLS
UniProt P56556, sequence (P56556 whole entry, looked up): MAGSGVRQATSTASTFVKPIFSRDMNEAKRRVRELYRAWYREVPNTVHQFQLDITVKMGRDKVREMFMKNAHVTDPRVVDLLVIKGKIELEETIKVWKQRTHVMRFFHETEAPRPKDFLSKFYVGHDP

Target	log2 fold change (bafetinib)	log2 fold change [1]	log2 fold change (nilotinib)	log2 fold change [2]	log2 fold change (dasatinib)	log2 fold change [3]	log2 fold change [4]	log2 fold change [5]	log2 fold change (tipifarnib)	log2 fold change (mubritinib)	log2 fold change [6]	log2 fold change [7]	log2 fold change [8]	log2 fold change [9]	log2 fold change (entinostat)	log2 fold change (vorinostat)	log2 fold change (citarinostat)	log2 fold change (silmitasertib)	log2 fold change [10]	log2 fold change [11]
MRPS5 (UniProt P82675)	0.153	0.159	-0.287	0.118	-0.073	0.067	0.039	0.087	-0.13	0.22	0.009	0.034	-0.057	0.013	0	0.125	0.023	-0.043	-0.039	-0.018
MTMR14 (UniProt Q8NCE2)	-0.051	-0.089	-0.023	-0.04	-0.063	0.016	-0.006	-0.084	-0.035	0.058	-0.02	-0.08	-0.087	-0.075	0.024	0.093	0.08	0.071	-0.081	0.039
MRPS2 (UniProt Q9Y399)	0.191	0.175	-0.119	0.019	-0.026	-0.062	0.043	0.035	-0.074	0.14	0.105	-0.079	-0.102	0.062	0.034	0.096	0.001	-0.103	-0.021	-0.01
NDUFB10 (UniProt O96000)	-0.105	-0.11	-0.02	0.026	-0.011	-0.021	0.015	0.081	0.044	0.019	-0.062	-0.06	-0.054	-0.022	-0.034	-0.053	0.031	0.021	-0.018	-0.006
NDUFA6 (UniProt P56556)	0.128	0.301	-0.151	0.021	-0.088	0.027	0.089	0.081	-0.173	0.184	-0.023	0.028	-0.113	-0.083	0.056	0.118	0.036	-0.016	-0.131	-0.011
NCAPG (UniProt Q9BPX3)	0.076	0.06	-0.032	-0.07	-0.085	0.065	-0.016	0.012	-0.142	-0.003	-0.062	-0.036	-0.118	-0.06	0.073	0.101	0.067	0.1	0.005	-0.016
MUL1 (UniProt Q969V5)	-0.018	0.042	0.004	0.044	0.011	-0.059	0.036	0.016	-0.037	-0.023	-0.029	-0.041	0.648 (active)	-0.024	-0.007	0.086	-0.002	-0.018	-0.021	-0.049
MOV10 (UniProt Q9HCE1)	0.068	0	0.035	0.041	0.111	0.068	-0.055	-0.101	0.091	-0.014	0.007	0.031	0.178	0.018	0.016	-0.02	-0.054	0.133	0.187	-0.164
